Assay outcomes deposited in PubChem by several laboratories.
Shown are actives, neighbours in structure and some others; about 0.94% of the full set was active somewhere.
SK-BR-3 tox 24h: SK-BR-3 proliferation inhibitors. SK-BR-3 viability, CellTiter-Glo ATP luminescence, 24 h; stronger effect = lower value. viability, % at 10 µM. actives 0.47% (n = 41,000);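 active = viability at or below the median of all test compounds minus 3 SD, in both replicates if run twice, cut at about 45% in these data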;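 note: 100% = median untreated cell wells and 0% = median positive control drug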
HER2 expr 66K: lowers expression of human Her2 kinase; SKBR-3 HER2 protein level, AlphaScreen, 18-24 h; stronger effect = lower value; P04626; AID 645; HER2 level % of control, % at 10 µM; actives 0.69% (n = 65,000);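 active = HER2 level under 5% of the carrier-only control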;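 note: 100% = DMSO carrier and 0% = 500 nM PU-H71 HSP90 inhibitor; lower value means stronger loss of Her2 protein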
MMP-13 inhibitor: inhibitors of human MMP13 | P45452 | MMP-13 fTHP FRET cleavage, Mca fluorescence | inhibition, % at 4 µM | actives 0.07% (n = 65,000) | AID 570;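 active = inhibition above the mean of compound-free control plate wells plus 3 SD, cut at about 14% in these data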;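 note: 0% = DMSO wells and 100% = wells with reference MMP-13 inhibitor after basal subtraction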
Active calls of the source: *; . = no result given.

SMILES	SK-BR-3 tox 24h	HER2 expr 66K	MMP-13 inhibitor
COC(=O)c1[nH]c2ccc(Br)cc2c1NC(=O)CN1CCN(C2CCCCC2)CC1	87	-21*	-6
CCN(CC)c1ccc2cc(NC(=O)CCC(=O)O)c(=O)oc2c1	43*	91	-23
CCOC(=O)CC(N)c1ccc2c(c1)OCO2 (stereo unspecified)	89	-21*	0
COc1ccccc1NC(=O)Cn1nnc(-c2ccccc2NC(=O)c2ccco2)n1	83	63	-1
CN(C)S(=O)(=O)c1cccc(COC(=O)C2=COCCO2)c1	99	94	2
C/C(=N\O)C(=O)C(CN1CCCCC1)CN1CCCCC1	.	-12*	5
CC(C)(C)NC(=O)c1ccc2c(c1)N(CC(=O)N1CCN(c3ccc(F)cc3)CC1)C(=O)C(C)(C)O2	79	97	1
Cn1c(C(=O)O)c(CC(=O)NCC2COc3ccccc3O2)c2ccccc21 (stereo unspecified)	52	96	-9
COC(=O)CCCCCc1ccc(C(C)=O)s1	96	89	7
CCn1c(CNc2cccc(Cl)c2)nnc1SCc1ccccc1	37*	113	1
COc1nc(-c2ccccc2)cc(C(F)(F)F)n1	91	92	1
COc1ccc(-n2c(SCC(=O)Nc3cc(C)on3)nc3c(c2=O)SCC3)cc1	.	73	-13
CCOC(=O)Cn1nnc(-c2cccc(OC)c2)n1	106	114	1
CCOC(=O)C1CCN(C(=O)COC(=O)COc2ccccc2OC)CC1	.	122	-7
CC(C)N(Cc1nnc(-c2ccccc2Cl)o1)C(=O)c1cccc(C#N)c1	79	92	5
CC1CCc2sc3ncnc(N4CCOCC4)c3c2C1 (stereo unspecified)	71	153	3
COc1ccc(-c2cc(C(F)(F)F)nc(SCCC(=O)Nc3cc(C)on3)n2)cc1	72	124	-7
CC1CCCC(C)N1C(=O)CSc1nnc(C2CCCCC2)o1 (stereo unspecified)	112	108	5
Cc1nn(-c2cccc(Cl)c2)c2c1C(c1ccncc1)C(C#N)=C(N)O2 (stereo unspecified)	88	78	-7
CCn1c(SCC(=O)Nc2cc(OC)ccc2OC)nnc1C1CCCCC1	79	79	4
CCc1cc(-c2[nH]ncc2-c2ccc3c(c2)OCO3)c(O)cc1O	.	-1.1*	-5
O=C(CCN1C(=O)C2CC=C(Cl)CC2C1=O)Nc1ccccc1O (stereo unspecified)	101	85	2
COc1cc2[nH]c(=O)n(CCC(=O)N3CCN(c4cccc(C)c4C)CC3)c(=O)c2cc1OC	4.9*	-23*	7
O=c1[nH]c(Nc2nc3ccccc3o2)nc2c1CCCC2	.	-3.3*	1
CC(c1ccco1)N(C(=O)CSc1ccc(Br)cc1)c1ccccn1 (stereo unspecified)	.	69	2
CCOC(=O)N1CCC(n2c(=S)[nH]c3cc(OCC)c(OCC)cc3c2=O)CC1	.	0.2*	6
